What all share (test): DAPPL (digital affinity profiling via proximity ligation, sequencing); 10 mM Tris-HCl pH 7.5, 50 mM NaCl, 1 mM DTT, 4% glycerol, room temperature, 30 min; GST-TFs on glutathione beads, 16-mer random dsDNA library, 0.1% formaldehyde crosslink after washing; high values mean tight binding
What all share (settings): protein: recombinant; tags: N-terminal GST; dsDNA, one strand shown

For assay [1], the target named is T1, FLI1 (Homo sapiens, UniProt Q01543 1-452).
T1 sequence: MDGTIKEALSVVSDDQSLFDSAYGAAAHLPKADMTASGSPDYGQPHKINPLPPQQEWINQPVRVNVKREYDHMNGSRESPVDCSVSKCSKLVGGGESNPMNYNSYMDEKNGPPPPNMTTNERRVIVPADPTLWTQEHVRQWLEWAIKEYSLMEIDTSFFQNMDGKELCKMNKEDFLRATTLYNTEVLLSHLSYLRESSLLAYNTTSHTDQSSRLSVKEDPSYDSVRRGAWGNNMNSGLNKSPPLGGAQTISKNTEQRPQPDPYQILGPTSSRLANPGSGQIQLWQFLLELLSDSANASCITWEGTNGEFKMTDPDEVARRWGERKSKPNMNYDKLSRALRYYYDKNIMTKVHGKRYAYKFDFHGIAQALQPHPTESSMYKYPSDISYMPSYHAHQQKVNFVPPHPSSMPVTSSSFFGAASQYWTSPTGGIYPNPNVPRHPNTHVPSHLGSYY
Put shortly:
(§1)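 Pools were built from human transcription factors expressed in yeast as GST fusions, captured on glutathione beads and DNA-barcoded, along with a tag-only sample. Incubation with 200 nmole of a 16-mer random double-stranded DNA library lasted 30 min at room temperature in Tris/NaCl/DTT/glycerol buffer, and was followed by washing, 0.1% formaldehyde crosslinking, proximity ligation, PCR amplification and Illumina NextSeq500 sequencing. Binding signal is the quotient of each hexamer's read frequency for a factor and its frequency for the tag-only sample.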

Assay [2] concerns the target T2, ELK1 (Homo sapiens, UniProt P19419 1-428).
T2 sequence: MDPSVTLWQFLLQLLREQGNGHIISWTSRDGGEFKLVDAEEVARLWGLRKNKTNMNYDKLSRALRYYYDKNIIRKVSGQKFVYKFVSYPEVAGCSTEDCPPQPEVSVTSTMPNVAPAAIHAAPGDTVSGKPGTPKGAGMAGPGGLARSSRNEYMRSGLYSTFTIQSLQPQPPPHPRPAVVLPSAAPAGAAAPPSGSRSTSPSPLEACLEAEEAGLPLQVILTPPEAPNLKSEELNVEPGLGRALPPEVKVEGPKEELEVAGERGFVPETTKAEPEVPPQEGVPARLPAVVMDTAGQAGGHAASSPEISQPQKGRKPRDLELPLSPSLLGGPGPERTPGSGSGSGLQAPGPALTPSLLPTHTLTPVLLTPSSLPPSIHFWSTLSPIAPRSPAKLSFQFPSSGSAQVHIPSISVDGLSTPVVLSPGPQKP
Put shortly: as §1

Assay [3] addresses T3, GABPA (Homo sapiens, UniProt Q06546 1-454).
T3 sequence: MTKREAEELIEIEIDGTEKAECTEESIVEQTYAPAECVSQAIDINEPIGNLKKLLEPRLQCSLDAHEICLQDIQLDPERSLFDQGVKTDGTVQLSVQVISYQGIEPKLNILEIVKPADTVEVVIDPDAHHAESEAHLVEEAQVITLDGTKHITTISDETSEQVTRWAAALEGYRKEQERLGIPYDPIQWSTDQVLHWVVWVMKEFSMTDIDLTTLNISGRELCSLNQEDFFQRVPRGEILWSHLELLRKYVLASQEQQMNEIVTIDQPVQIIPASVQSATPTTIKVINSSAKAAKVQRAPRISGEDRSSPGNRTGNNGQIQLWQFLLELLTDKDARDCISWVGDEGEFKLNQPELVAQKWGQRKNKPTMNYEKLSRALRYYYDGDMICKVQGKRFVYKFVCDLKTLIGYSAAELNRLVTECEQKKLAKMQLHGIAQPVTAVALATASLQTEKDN
Put shortly:
as §1

The target of assay [4] is T4, ERG (Homo sapiens, UniProt P11308 1-479).
T4 sequence: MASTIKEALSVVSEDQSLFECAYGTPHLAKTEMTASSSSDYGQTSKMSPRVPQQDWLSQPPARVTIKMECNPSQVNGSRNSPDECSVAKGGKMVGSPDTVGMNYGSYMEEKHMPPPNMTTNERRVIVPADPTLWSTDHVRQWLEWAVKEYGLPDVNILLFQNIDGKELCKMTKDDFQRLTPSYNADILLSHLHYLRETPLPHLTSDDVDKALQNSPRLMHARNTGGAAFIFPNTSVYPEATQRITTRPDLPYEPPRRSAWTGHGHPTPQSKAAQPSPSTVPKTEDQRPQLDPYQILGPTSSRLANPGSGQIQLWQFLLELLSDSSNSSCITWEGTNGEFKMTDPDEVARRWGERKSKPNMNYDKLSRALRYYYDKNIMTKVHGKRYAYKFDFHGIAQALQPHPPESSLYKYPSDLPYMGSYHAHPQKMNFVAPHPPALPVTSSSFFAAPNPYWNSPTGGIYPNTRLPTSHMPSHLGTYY
The method in brief:
as §1

Assay [5] addresses ELF1 (Homo sapiens, UniProt P32519 1-619). The method in brief:
as §1

Assay [6] concerns the target T5, EHF (Homo sapiens, UniProt Q9NZC4 1-300).
T5 sequence: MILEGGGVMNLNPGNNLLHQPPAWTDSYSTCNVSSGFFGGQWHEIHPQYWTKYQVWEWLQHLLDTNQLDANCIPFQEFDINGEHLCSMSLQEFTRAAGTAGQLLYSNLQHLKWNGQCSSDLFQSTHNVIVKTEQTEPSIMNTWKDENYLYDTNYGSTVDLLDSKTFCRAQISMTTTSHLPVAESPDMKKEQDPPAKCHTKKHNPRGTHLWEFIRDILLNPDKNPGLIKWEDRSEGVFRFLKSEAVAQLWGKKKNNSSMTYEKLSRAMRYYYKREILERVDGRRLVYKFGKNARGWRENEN
The method in brief: as §1

In assay [7] the target is SPI1 (Homo sapiens, UniProt P17947 1-270). The method in brief: as §1
In assay [8] the target is SPIB (Homo sapiens, UniProt Q01892 1-262). The method in brief:
as §1

For assay [9], the target named is T6, ELK3 (Homo sapiens, UniProt P41970 1-407).
T6 sequence: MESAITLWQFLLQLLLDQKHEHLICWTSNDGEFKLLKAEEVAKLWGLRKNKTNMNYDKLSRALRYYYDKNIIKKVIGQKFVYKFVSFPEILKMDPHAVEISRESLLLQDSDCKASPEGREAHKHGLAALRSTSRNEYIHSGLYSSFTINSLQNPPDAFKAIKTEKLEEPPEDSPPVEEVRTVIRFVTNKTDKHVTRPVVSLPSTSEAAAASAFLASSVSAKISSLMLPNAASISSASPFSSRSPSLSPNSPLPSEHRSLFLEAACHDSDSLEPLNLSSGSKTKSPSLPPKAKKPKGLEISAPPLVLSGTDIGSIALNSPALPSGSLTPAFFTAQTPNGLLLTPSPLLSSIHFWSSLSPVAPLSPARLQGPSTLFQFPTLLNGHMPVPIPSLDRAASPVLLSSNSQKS
Put shortly:
as §1

ELF1, sequence (P32519 whole entry): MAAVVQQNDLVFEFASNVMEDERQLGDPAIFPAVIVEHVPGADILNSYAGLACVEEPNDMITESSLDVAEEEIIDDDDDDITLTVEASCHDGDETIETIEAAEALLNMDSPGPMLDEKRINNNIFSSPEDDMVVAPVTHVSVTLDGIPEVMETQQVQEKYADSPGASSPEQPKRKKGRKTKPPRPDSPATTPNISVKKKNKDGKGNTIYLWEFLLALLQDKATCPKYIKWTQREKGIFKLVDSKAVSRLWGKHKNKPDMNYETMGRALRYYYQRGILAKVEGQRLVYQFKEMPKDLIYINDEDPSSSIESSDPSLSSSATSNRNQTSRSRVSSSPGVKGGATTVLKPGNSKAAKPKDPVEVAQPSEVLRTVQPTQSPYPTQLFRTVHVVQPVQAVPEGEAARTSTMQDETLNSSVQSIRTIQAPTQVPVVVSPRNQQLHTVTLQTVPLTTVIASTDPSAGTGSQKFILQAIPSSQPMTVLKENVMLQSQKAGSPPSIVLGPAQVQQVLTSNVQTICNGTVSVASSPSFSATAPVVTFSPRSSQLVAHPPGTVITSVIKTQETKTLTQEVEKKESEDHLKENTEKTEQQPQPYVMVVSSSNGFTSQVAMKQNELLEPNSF
SPIB, sequence (Q01892 whole entry): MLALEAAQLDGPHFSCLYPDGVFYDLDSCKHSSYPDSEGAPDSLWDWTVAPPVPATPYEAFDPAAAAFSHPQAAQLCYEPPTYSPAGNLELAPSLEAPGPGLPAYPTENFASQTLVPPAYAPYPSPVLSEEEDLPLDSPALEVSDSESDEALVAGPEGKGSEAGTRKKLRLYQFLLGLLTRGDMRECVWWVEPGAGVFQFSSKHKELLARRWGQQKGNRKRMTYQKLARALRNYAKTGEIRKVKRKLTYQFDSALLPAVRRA

Consider CGCTCC, for which the binding signal in assay [1] was 1.37 fold enrichment (6-mer frequency, TF over GST control); in assay [2] it was 1.28 fold enrichment (6-mer frequency, TF over GST control); in assay [3], 1.37 fold enrichment (6-mer frequency, TF over GST control); in [4] it was 1.33 fold enrichment (6-mer frequency, TF over GST control); in [5] it was 1.31 fold enrichment (6-mer frequency, TF over GST control); in assay [6], 1.24 fold enrichment (6-mer frequency, TF over GST control). Further, the binding signal in assay [7] is 1.29 fold enrichment (6-mer frequency, TF over GST control); in [8], 1.36 fold enrichment (6-mer frequency, TF over GST control); in assay [9] it was 1.37 fold enrichment (6-mer frequency, TF over GST control).

Take CAAATT: the binding signal in [1] is 1.15 fold enrichment (6-mer frequency, TF over GST control); in [2] it was 1.12 fold enrichment (6-mer frequency, TF over GST control); in assay [3], 1.2 fold enrichment (6-mer frequency, TF over GST control); in [4], 1.16 fold enrichment (6-mer frequency, TF over GST control); in assay [5] it was 1.14 fold enrichment (6-mer frequency, TF over GST control); in assay [6] it was 1.11 fold enrichment (6-mer frequency, TF over GST control). In addition, the binding signal in [7] was 1.15 fold enrichment (6-mer frequency, TF over GST control); in assay [8], 1.08 fold enrichment (6-mer frequency, TF over GST control); in [9], 1.14 fold enrichment (6-mer frequency, TF over GST control).

For the sequence CCCACA, the binding signal in [1] is 1.13 fold enrichment (6-mer frequency, TF over GST control); in [2], 1.12 fold enrichment (6-mer frequency, TF over GST control); in assay [3], 1.26 fold enrichment (6-mer frequency, TF over GST control); in assay [4], 1.07 fold enrichment (6-mer frequency, TF over GST control); in assay [5], 1.17 fold enrichment (6-mer frequency, TF over GST control); in assay [6], 1.12 fold enrichment (6-mer frequency, TF over GST control). The binding signal in [7] is 1.08 fold enrichment (6-mer frequency, TF over GST control); in [8], 1.1 fold enrichment (6-mer frequency, TF over GST control); in assay [9] it was 1.08 fold enrichment (6-mer frequency, TF over GST control).

Regarding CACGCC, the binding signal was 1.12 fold enrichment (6-mer frequency, TF over GST control) in [1]; 1.25 fold enrichment (6-mer frequency, TF over GST control) in [2]; 1.27 fold enrichment (6-mer frequency, TF over GST control) in [3]; 1.29 fold enrichment (6-mer frequency, TF over GST control) in assay [4]; 1.26 fold enrichment (6-mer frequency, TF over GST control) in assay [5]; 1.18 fold enrichment (6-mer frequency, TF over GST control) in [6]. Further, the binding signal in assay [7] is 1.2 fold enrichment (6-mer frequency, TF over GST control); in assay [8] it was 1.15 fold enrichment (6-mer frequency, TF over GST control); in assay [9], 1.22 fold enrichment (6-mer frequency, TF over GST control).

Take GAAGTG: the binding signal in [1] is 1.46 fold enrichment (6-mer frequency, TF over GST control); in assay [2] it was 1.7 fold enrichment (6-mer frequency, TF over GST control); in assay [3] it was 1.49 fold enrichment (6-mer frequency, TF over GST control); in assay [4], 1.87 fold enrichment (6-mer frequency, TF over GST control); in assay [5], 1.52 fold enrichment (6-mer frequency, TF over GST control); in assay [6], 1.71 fold enrichment (6-mer frequency, TF over GST control). The binding signal in assay [7] was 2.8 fold enrichment (6-mer frequency, TF over GST control); in [8] it was 1.61 fold enrichment (6-mer frequency, TF over GST control); in assay [9], 1.75 fold enrichment (6-mer frequency, TF over GST control).

Regarding TTAGAA, the binding signal was 1 fold enrichment (6-mer frequency, TF over GST control) in [1]; 1.02 fold enrichment (6-mer frequency, TF over GST control) in [2]; 1.01 fold enrichment (6-mer frequency, TF over GST control) in assay [3]; 1.05 fold enrichment (6-mer frequency, TF over GST control) in assay [4]; 1.14 fold enrichment (6-mer frequency, TF over GST control) in assay [5]; 1.14 fold enrichment (6-mer frequency, TF over GST control) in assay [6]. For the same sequence, the binding signal was 1.13 fold enrichment (6-mer frequency, TF over GST control) in assay [7]; 1.03 fold enrichment (6-mer frequency, TF over GST control) in assay [8]; 1.06 fold enrichment (6-mer frequency, TF over GST control) in assay [9].

Turning to ACCTAT, the binding signal in assay [1] is 1.18 fold enrichment (6-mer frequency, TF over GST control); in assay [2], 1.26 fold enrichment (6-mer frequency, TF over GST control); in assay [3], 1.16 fold enrichment (6-mer frequency, TF over GST control); in assay [4], 1.07 fold enrichment (6-mer frequency, TF over GST control); in assay [5], 1.21 fold enrichment (6-mer frequency, TF over GST control); in assay [6] it was 1.21 fold enrichment (6-mer frequency, TF over GST control). Further, the binding signal was 1.17 fold enrichment (6-mer frequency, TF over GST control) in assay [7]; 1.15 fold enrichment (6-mer frequency, TF over GST control) in assay [8]; 1.17 fold enrichment (6-mer frequency, TF over GST control) in assay [9].

Take CTGGGT: the binding signal in assay [1] is 1.21 fold enrichment (6-mer frequency, TF over GST control); in assay [2], 1.1 fold enrichment (6-mer frequency, TF over GST control); in assay [3] it was 1.18 fold enrichment (6-mer frequency, TF over GST control); in assay [4] it was 1.12 fold enrichment (6-mer frequency, TF over GST control); in assay [5], 1.17 fold enrichment (6-mer frequency, TF over GST control); in [6], 1.12 fold enrichment (6-mer frequency, TF over GST control). For the same sequence, the binding signal in assay [7] was 1.13 fold enrichment (6-mer frequency, TF over GST control); in assay [8], 1.09 fold enrichment (6-mer frequency, TF over GST control); in assay [9], 1.1 fold enrichment (6-mer frequency, TF over GST control).

Source of the values: publication PMC7862700, “An all-to-all approach to the identification of sequence-specific readers for epigenetic DNA modifications on cytosine”.
